These results are taken from ChEMBL document CHEMBL4888484, “Replenishing the malaria drug discovery pipeline: Screening and hit evaluation of the MMV Hit Generation Library 1 (HGL1) against asexual blood stage Plasmodium falciparum ,using a nano luciferase reporter read-out” (2022).

Broadly, the % Inhibition is the drop in the measured response relative to a control, in per cent.

In all, about 150,000 compounds went through this assay and about 540 (0.36%) showed an effect of 50% or more. Only a selection was taken, and strong results are over-represented in it overall.

The assay deals with Plasmodium falciparum. Nature of the assay: Primary screen in NF54 nanoGlo assay, in single point, at 2uM, 72h; a lower Z score goes with more inhibition. As to conditions: timepoint 72 hour. The assay is classed as functional, Erythrocyte.
Regarding `Cc1ccc(-c2cn[nH]c2[C@H]2CCCN(C(=O)c3[nH]cnc3C)C2)cc1`, the “% Inhibition” value is recorded as -5% and the Z score was determined as 0.87.
The corresponding values for `O=C1C[C@@H](c2ccccc2)N(Cc2ccncc2)CCCNCCN1` are -9% and 1.07.
The like results for `COc1cc2c(N3CCC([C@H](O)C(=O)NC4CC4)CC3)ccnc2cc1F` were, in that order, -6% and 0.61.
The like results for `CCc1cc(NC(=O)N[C@@H](C)c2nc(C(F)(F)F)no2)n(C)n1` were, in that order, -7% and 1.
Regarding `CCN(CC)c1nc2cc(C(=O)NCc3ccc(C)cc3)ccc2c(=O)n1Cc1ccccc1`, the “% Inhibition” value was 5% and the Z score is recorded as -0.78.
The like results for `O=C(NCCc1nccs1)c1n[nH]c2c1CCc1ccccc1-2` were, in that order, -9% and 1.37.
The corresponding values for `Oc1cc(CC[C@H]2CCCCN2)cc(-c2cnc3ccccc3n2)c1` are 59% and -7.37.
The corresponding values for `Cc1cc(N(C)C(=O)c2nccn3ccnc23)ccc1Br` are 26% and -3.49.
As for `CC(=O)Nc1c(-c2ccc(F)cc2)c(C)nn1-c1ccc(C(=O)Nc2nc(C)cs2)cc1`, the “% Inhibition” value is given as -1% and the Z score is 0.19.
Take `CN(C)CCNS(=O)(=O)c1c[nH]c2c(Br)cccc12`: the “% Inhibition” value was determined as 31% and the Z score is -3.96.
The like results for `COc1ccc(-c2cc3c(=O)n(CCNC(=O)Cc4ccc(F)cc4)ccn3n2)cc1` were, in that order, -7% and 1.17.
The corresponding values for `COc1cccc2c1Oc1c(c(=O)n(-c3ccccc3)n1CC(=O)Nc1cccc(F)c1)C2` are -19% and 1.9.
The like results for `O=c1nc2n(nc1-c1ccccc1)C1(CCCCC1)Nc1ccccc1-2` were, in that order, -10% and 1.25.
Consider `CCN1CCN(Cc2cc3cc4c(cc3nc2-c2ccc(Cl)cc2)OCO4)CC1`, for which the “% Inhibition” value is on record as -10% and the Z score is reported as 1.95.
The like results for `CC(=O)c1cc(-c2cc(O)cc(CC[C@H]3CCCCN3)c2)ccc1O` were, in that order, 78% and -7.86.
The corresponding values for `C=CCn1ncc(-c2cn([C@@H](CC)c3cc(C)ccn3)nn2)c1C` are 10% and -1.39.
The like results for `Cc1nccn1C[C@H]1CCCN(C(=O)Cn2cccn2)C1` were, in that order, -3% and 0.6.
For the compound `CCn1cc(NC(=O)c2cc(C3CC3)nc3onc(-c4cnn(CC)c4C)c23)c(C)n1`, the “% Inhibition” value is on record as 8% and the Z score was found to be -1.2.
The corresponding values for `O=C(Nc1c(C(=O)Nc2ccc(F)c(F)c2)oc2ccccc12)c1cc2ccccc2o1` are -13% and 2.46.
In the case of `CCC1([C@@](O)(C#CCN(Cc2ccccc2)C(C)(C)C)c2ccccc2)CCCC1`, the “% Inhibition” value was 33% and the Z score is -3.73.
The like results for `Cc1nn(-c2nc3ccccc3[nH]2)c2c1[C@@H](c1cccnc1)CC(=O)N2` were, in that order, 68% and -14.32.
For `CCOc1c(Br)cc(Cl)cc1NCC(=O)NC(=O)NCC(C)C`, the “% Inhibition” value amounted to -7% and the Z score is given as 1.36.
On to `Cn1c(C(=O)N2CC[C@H](N)C2)ccc1-c1cccc(Br)c1`, for which the “% Inhibition” value is given as 50% and the Z score was -7.09.
The corresponding values for `O=S(=O)(Cc1ccc(OC(F)(F)F)cc1)Nc1cccnc1-n1cccn1` are 2% and -0.39.
The like results for `CC1(C)NC(=O)N(CC(=O)N2CCC[C@H]2c2ccc3c(c2)OCCCO3)C1=O` were, in that order, -13% and 1.7.
The corresponding values for `O=C(Nc1onc2c1CCC2)c1ccc2ncsc2c1` are 0% and 0.01.
Consider `N#Cc1nccnc1O[C@H]1CCCN(C(=O)NCc2ccc(Cl)cc2)C1`, for which the “% Inhibition” value was -10% and the Z score was found to be 1.77.
The corresponding values for `Cc1ccc(S(=O)(=O)c2c(NS(=O)(=O)c3ccc(Cl)cc3)n(-c3cc(C)cc(C)c3)c3nc4ccccc4nc23)cc1` are -6% and 0.5.
`CCC1=C(c2ccc(C)cc2)S(=O)(=O)N=C1N1CCC(C(=O)NCCCc2ccccc2)CC1`: the “% Inhibition” value was -9% and the Z score was 1.6.
In the case of `O=C(Nc1cccnc1O)c1nc(C2CC2)n(-c2ccccc2)n1`, the “% Inhibition” value was 33% and the Z score is on record as -3.76.
As to `CCC1CCC(C(=O)NCC(=O)N2CCn3cncc3C2)CC1` (stereo not drawn), the “% Inhibition” value is -22% and the Z score is reported as 2.8.
The like results for `O=C(COc1ccc(Br)cc1)Nc1ccc2c(c1)OCCCO2` were, in that order, -9% and 0.79.
The like results for `O=C(COc1ccc(Br)cc1)N1CCN(S(=O)(=O)c2ccc3ccccc3c2)CC1` were, in that order, -3% and 0.36.
`CN(Cc1cnc2ccccc2c1)c1cnn(C)c1`: the “% Inhibition” value was 1% and the Z score was determined as -0.16.
The corresponding values for `O=C1CCCN1c1ccc(NCc2cccc(O)c2)cc1F` are -2% and 0.32.
With `Cc1ccc(-n2nnnc2C2(NC(C)C)CCCC2)cc1`, the “% Inhibition” value is reported as -3% and the Z score was determined as 0.43.
The corresponding values for `CC(C)c1nc(C(=O)N[C@@H](C)C(N)=O)cs1` are -9% and 1.83.
The corresponding values for `Cc1nc(CC(=O)Nc2cc(C3CC3)nn2-c2ccccc2)cs1` are 38% and -0.78.
The corresponding values for `Fc1cnc(OC2Cc3ccccc3C2)nc1` are 60% and -5.26.
For `Cc1ccc(NC(=O)Cn2ccc3ccc(-c4nnc(C)o4)cc32)cc1`, the “% Inhibition” value is -3% and the Z score stood at 0.31.
For `CCOC(=O)Nc1cc(C2CC2)nn1-c1nc2c(c(=O)[nH]1)CCCC2`, the “% Inhibition” value is reported as 4% and the Z score is listed as -0.55.
In the case of `Cn1c(COc2ccccc2C(N)=O)nnc1-c1ccc(Cl)cc1`, the “% Inhibition” value is recorded as 3% and the Z score turned out to be -0.35.
The corresponding values for `Cn1c(-c2ccc(Cl)c(Cl)c2)c[n+](CC(=O)c2ccc(-c3ccccc3)cc2)c1N` are 53% and -0.87.
The like results for `CC(C)c1ocnc1C(=O)NC[C@H]1[C@H](c2ccccc2)C1(F)F` were, in that order, -3% and 0.47.
The corresponding values for `Cc1nonc1CN1CC[C@@]2(CCCN(C3CCCCC3)C2=O)C1` are -1% and 0.17.
For `O=C(NCc1ccc(F)cc1)C1[C@@H]2C=C[C@@]3(CN(Cc4ccccc4Cl)C(=O)[C@H]13)O2` (stereo partly drawn), the “% Inhibition” value is listed as -9% and the Z score worked out at 1.29.
The corresponding values for `C[n+]1ccccc1/C=C/c1c[nH]c2ccccc12` are 91% and -8.06.
The like results for `CC(=O)Nc1ccc(C)cc1S(=O)(=O)N1CC=C(c2c(C)n(Cc3ccc(Cl)cc3)c3ccccc23)CC1` were, in that order, -14% and 1.87.
The like results for `OC1=Nc2c(ncn2-c2cc(F)cc(F)c2)[C@@H](c2cccnc2)C1` were, in that order, 34% and -3.88.
In the case of `Cc1ccc(S(=O)(=O)Nc2c(S(=O)(=O)c3ccccc3)c3nc4ccccc4nc3n2CCc2ccccc2)cc1`, the “% Inhibition” value amounted to 86% and the Z score is given as -14.39.
The corresponding values for `COc1cc(C(=O)Nc2nc(C)nn2C)ccc1Cl` are -9% and 1.22.
In the case of `CCc1ccc(C2=C(C)C(N3CCC(C(=O)NC)CC3)=NS2(=O)=O)cc1`, the “% Inhibition” value was -2% and the Z score is 0.29.
The like results for `COc1cccc([C@H]2CC(O)=Nc3c2ncn3-c2cccnc2)c1OC(C)C` were, in that order, 28% and -3.13.
With `Cc1cc2[nH]c(=O)[nH]c2cc1S(=O)(=O)NC1CCCCC1`, the “% Inhibition” value is -5% and the Z score is 0.69.
The like results for `COc1ccnc(NCCCNc2nccc(OC)n2)n1` were, in that order, -4% and 0.53.
For the compound `COc1ccc(-c2cc(C(F)(F)F)nc(-n3nc(-c4cccc(C)c4)c(C)c3-c3cccc(C)c3)n2)cc1`, the “% Inhibition” value is listed as -7% and the Z score was determined as 1.42.
`Cc1cccc([C@@H](NC(=O)CC2OCCCO2)C(F)(F)F)c1`: the “% Inhibition” value is reported as 3% and the Z score is on record as -0.38.
The like results for `Cc1nc2cc(NC(=O)[C@@]3(C)CCCN(C(=O)c4ccccc4)C3)ccc2o1` were, in that order, 55% and -8.5.
The like results for `Cc1cc(OC[C@@H](O)CNC(C)(C)CC(C)(C)C)cc(C)c1Cl` were, in that order, 51% and -6.83.
With `CC(C)N(Cc1ccccc1)C(=O)Cc1csc(-c2cccnc2)n1`, the “% Inhibition” value is recorded as -7% and the Z score came to 0.9.
Take `Cc1ccccc1C(=O)N(Cc1cccc(F)c1)c1ccc(CC(=O)NCCN2CCCCC2)cc1`: the “% Inhibition” value is recorded as 58% and the Z score is on record as -4.25.
The corresponding values for `O=C(Cn1nc(-n2cccn2)ccc1=O)NCc1ccco1` are -7% and 1.27.
The corresponding values for `CCCCNC(=O)c1ccc(CN2C(=O)CCn3nccc32)cc1` are 18% and -2.08.
`C[C@@H](CNC(=O)C(C)(C)C)c1ccccc1`: the “% Inhibition” value is -10% and the Z score is recorded as 0.9.
The corresponding values for `Cc1ccc(N2C[C@H](C(=O)O)[C@@H](C(C)C)C2)nn1` are -13% and 1.69.
The corresponding values for `N[C@H]1COc2ccc(Br)cc2C1=O` are 73% and 0.56.
For `COc1ccc2c(c1)C(N1CCN(C(=O)CC(C)(C)C)CC1)=Nc1ccccc1O2`, the “% Inhibition” value was 1% and the Z score was -0.13.
As for `COc1c(C)cnc(Cn2cnc(N)n2)c1C`, the “% Inhibition” value is listed as 8% and the Z score worked out at -0.99.
The corresponding values for `Cc1ccsc1-c1noc([C@H]2CCc3nccn3C2)n1` are -5% and 0.62.
The corresponding values for `COc1ccc(-[n+]2c(-c3ccc(-c4ccccc4)cc3)cn3c2COCC3)cc1` are 58% and -11.93.
The corresponding values for `CCN1C[C@]2(CCCN(C(=O)c3ccccc3N3CCCC3)C2)CCC1=O` are 7% and -1.03.
Take `CN(C)C(=NCCC1CCCC1)N(C)C`: the “% Inhibition” value is -7% and the Z score was determined as 0.94.
Regarding `Cc1nc2ccc(NC(=O)C3C4C=CC(C4)C3C(=O)O)cc2s1` (stereo not drawn), the “% Inhibition” value is on record as 7% and the Z score amounted to -1.15.
The corresponding values for `Cc1cc(C)cc(N(CCC#N)C(=O)CN2CCC[C@H]2c2ccc3c(c2)OCCCO3)c1` are -2% and 0.18.
Regarding `Cc1nn(CCO)c(C)c1[C@@H]1NCCc2[nH]cnc21`, the “% Inhibition” value is reported as -16% and the Z score was 2.3.
The like results for `COc1cc(C(=O)Nc2scnc2C)cc(OC)c1OC` were, in that order, 45% and 0.11.
For the compound `Cc1nn(C(F)F)cc1-c1ccc(C(=O)N[C@H]2CCCC[C@@H]2O)cc1`, the “% Inhibition” value is 1% and the Z score amounted to -0.28.
The corresponding values for `C[C@H](NCc1ccccc1CN1CCOCC1)C(=O)Nc1cccc2ccccc12` are -7% and 1.29.
`Cc1ccc(C)c(C(=O)Nc2cnc(-n3nc(C)cc3C)nc2)c1`: the “% Inhibition” value is on record as 5% and the Z score is listed as -0.75.
The like results for `Nc1ncc(C(=O)N2CCC3(CCCCCC3)C2)s1` were, in that order, 97% and -17.77.
The corresponding values for `O=C(CC(c1ccccc1)c1ccccc1)N1CC(=O)N2CCc3ccccc3[C@@H]2C1` are 39% and -5.29.
For the compound `O=C(Cc1ccc(F)cc1Cl)N[C@@H](Cc1ccncc1)C1CC(O)C1` (stereo partly drawn), the “% Inhibition” value is -6% and the Z score turned out to be 1.08.
The corresponding values for `CCN(C(=O)Cn1cc(-c2ccccc2)c2ncn(CC)c(=O)c21)c1ccccc1` are 78% and -9.77.
The corresponding values for `O=C1CCCN1Cc1ncnn1Cc1ccc2c(c1)OCO2` are -4% and 0.57.
